Experimental data taken from PubChem BioAssay AID1159580 (chemical genetic matrix, 2015).
Among all 5,500 compounds or so, about 2,000 (36%) were called active. Roughly 18% stayed inconclusive and do not appear here. No stated cut-off is given here; in the data, active means normalized growth mostly below about 0.91 (no sharp cut-off); inconclusive means no clear call, values can overlap the other calls; inactive means mostly above about 0.92. This is one part of the list.

Experiment: chemical genetic growth profiling, strain panel (AID 1159580);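 further: tested at 20 µM; growth read once vehicle control cultures reached saturation at 30 °C; 1 = growth at the plate median or of vehicle wells; lower values mean less growth of the strain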
Conditions: growth OD

Measured: normalized growth

O=C(O)CNCP(=O)(O)O
inactive: S. cerevisiae deletion strains, locus YJR075W, strain HOC1, active compounds read low 1.01 | S. cerevisiae deletion strains, locus YKL009W, strain mrt4, active compounds read low 1.04 | S. cerevisiae deletion strains, locus YKL068W, active compounds read low 1.01 | S. cerevisiae deletion strains, locus YKL085W, strain MDH1 (second series), active compounds read low 1 | S. cerevisiae deletion strains, locus YKL085W, strain MDH1, active compounds read low 1 | S. cerevisiae deletion strains, locus YKL160W, strain elf1, active compounds read low 1.02 | S. cerevisiae deletion strains, locus YKL190W, strain CNB1, active compounds read low 1.01 | S. cerevisiae deletion strains, locus YKR001C, strain vps1, active compounds read low 1.02 | S. cerevisiae deletion strains, locus YKR026C, strain gcn3, active compounds read low 1.02 | S. cerevisiae deletion strains, locus YKR091W, strain srl3, active compounds read low 1.01 | S. cerevisiae deletion strains, locus YLL001W, strain dnm1, active compounds read low 1.02 | S. cerevisiae deletion strains, locus YLL026W, active compounds read low 1.01 | S. cerevisiae deletion strains, locus YLL041C, strain sdh2, active compounds read low 1.01 | S. cerevisiae deletion strains, locus YLR027C, strain aat2, active compounds read low 1.01 | S. cerevisiae deletion strains, locus YLR039C, strain RIC1, active compounds read low 1.03 | S. cerevisiae deletion strains, locus YLR058C, strain SHM2, active compounds read low 1.01 | S. cerevisiae deletion strains, locus YLR102C, strain apc9, active compounds read low 1.01 | S. cerevisiae deletion strains, locus YLR113W, strain HOG1, active compounds read low 1.02 | S. cerevisiae deletion strains, locus YLR221C, strain rsa3, active compounds read low 1.01 | S. cerevisiae deletion strains, locus YLR258W, strain gsy2, active compounds read low 1.02 | S. cerevisiae deletion strains, locus YLR262C, strain YPT6 (second series), active compounds read low 1.03 | S. cerevisiae deletion strains, locus YLR262C, strain YPT6, active compounds read low 1.03 | S. cerevisiae deletion strains, locus YLR268W, strain sec22, active compounds read low 1 | S. cerevisiae deletion strains, locus YLR320W, strain mms22, active compounds read low 1.03 | S. cerevisiae deletion strains, locus YLR330W, strain CHS5, active compounds read low 1.01 | S. cerevisiae deletion strains, locus YLR342W, strain FKS1 (second series), active compounds read low 1.03 | S. cerevisiae deletion strains, locus YLR342W, strain FKS1, active compounds read low 1.03 | S. cerevisiae deletion strains, locus YLR357W, strain rsc2, active compounds read low 1.03 | S. cerevisiae deletion strains, locus YLR370C, strain arc18, active compounds read low 1 | S. cerevisiae deletion strains, locus YLR371W, strain rom2, active compounds read low 1.01 | S. cerevisiae deletion strains, locus YLR384C, strain iki3, active compounds read low 0.993 | S. cerevisiae deletion strains, locus YLR418C, strain cdc73, active compounds read low 1.02 | S. cerevisiae deletion strains, locus YML016C, strain PPZ1, active compounds read low 1 | S. cerevisiae deletion strains, locus YML032C, strain rad52, active compounds read low 1.01 | S. cerevisiae deletion strains, locus YML120C, strain ndi1, active compounds read low 1.02 | S. cerevisiae deletion strains, locus YML124C, strain tub3, active compounds read low 1.01 | S. cerevisiae deletion strains, locus YMR058W, strain fet3, active compounds read low 1.02 | S. cerevisiae deletion strains, locus YMR078C, strain ctf18, active compounds read low 1.01 | S. cerevisiae deletion strains, locus YMR125W, strain sto1, active compounds read low 1.02 | S. cerevisiae deletion strains, locus YMR129W, active compounds read low 1.01 | S. cerevisiae deletion strains, locus YMR205C, strain PFK2, active compounds read low 1.05 | S. cerevisiae deletion strains, locus YMR223W, strain ubp8, active compounds read low 1.01 | S. cerevisiae deletion strains, locus YMR231W, strain pep5, active compounds read low 1 | S. cerevisiae deletion strains, locus YMR263W, strain SAP30, active compounds read low 1.01 | S. cerevisiae deletion strains, locus YMR307W, strain GAS1, active compounds read low 0.975 | S. cerevisiae deletion strains, locus YNL067W, strain RPL9B, active compounds read low 1.02 | S. cerevisiae deletion strains, locus YNL071W, strain lat1, active compounds read low 1.02 | S. cerevisiae deletion strains, locus YNL128W, strain TEP1, active compounds read low 1 | S. cerevisiae deletion strains, locus YNL153C, strain GIM3, active compounds read low 1 | S. cerevisiae deletion strains, locus YNL183C, strain NPR1, active compounds read low 0.917 | S. cerevisiae deletion strains, locus YNL209W, strain ssb2, active compounds read low 1.03 | S. cerevisiae deletion strains, locus YNL233W, strain BNI4, active compounds read low 1.02 | S. cerevisiae deletion strains, locus YNL248C, strain rpa49, active compounds read low 1.01 | S. cerevisiae deletion strains, locus YNL250W, strain rad50, active compounds read low 1 | S. cerevisiae deletion strains, locus YNL271C, strain bni1, active compounds read low 1.01 | S. cerevisiae deletion strains, locus YNL298W, strain CLA4, active compounds read low 1.02 | S. cerevisiae deletion strains, locus YNL307C, strain MCK1, active compounds read low 1.02 | S. cerevisiae deletion strains, locus YNL322C, strain KRE1 (second series), active compounds read low 1.02 | S. cerevisiae deletion strains, locus YNL322C, strain KRE1, active compounds read low 1 | S. cerevisiae deletion strains, locus YNR049C, strain mso1, active compounds read low 1.02 | S. cerevisiae deletion strains, locus YNR052C, strain pop2, active compounds read low 1.01 | S. cerevisiae deletion strains, locus YOL006C, strain TOP1, active compounds read low 1.05 | S. cerevisiae deletion strains, locus YOL012C, strain htz1 0.788 | S. cerevisiae deletion strains, locus YOL147C, strain pex11, active compounds read low 1.01 | S. cerevisiae deletion strains, locus YOR001W, strain rrp6, active compounds read low 1.01 | S. cerevisiae deletion strains, locus YOR061W, strain CKA2, active compounds read low 1 | S. cerevisiae deletion strains, locus YOR069W, strain VPS5, active compounds read low 1.01 | S. cerevisiae deletion strains, locus YOR070C, strain gyp1, active compounds read low 1.02 | S. cerevisiae deletion strains, locus YOR080W, strain dia2, active compounds read low 1.01 | S. cerevisiae deletion strains, locus YOR083W, strain WHI5, active compounds read low 1.01 | S. cerevisiae deletion strains, locus YOR106W, strain vam3, active compounds read low 1.02 | S. cerevisiae deletion strains, locus YOR136W, strain idh2, active compounds read low 1.02 | S. cerevisiae deletion strains, locus YOR144C, strain elg1, active compounds read low 1.02 | S. cerevisiae deletion strains, locus YOR184W, strain ser1, active compounds read low 1.02 | S. cerevisiae deletion strains, locus YOR231W, strain MKK1, active compounds read low 0.977 | S. cerevisiae deletion strains, locus YOR265W, strain rbl2, active compounds read low 1.01 | S. cerevisiae deletion strains, locus YOR270C, strain vph1, active compounds read low 1.03 | S. cerevisiae deletion strains, locus YOR290C, strain snf2, active compounds read low 1.02 | S. cerevisiae deletion strains, locus YOR316C, strain cot1, active compounds read low 1.01 | S. cerevisiae deletion strains, locus YPL051W, strain arl3, active compounds read low 1.02 | S. cerevisiae deletion strains, locus YPL055C, strain LGE1, active compounds read low 0.987 | S. cerevisiae deletion strains, locus YPL078C, strain atp4, active compounds read low 1.02 | S. cerevisiae deletion strains, locus YPL106C, strain sse1, active compounds read low 1.02 | S. cerevisiae deletion strains, locus YPL240C, strain hsp82, active compounds read low 1.02 | S. cerevisiae deletion strains, locus YPL241C, strain CIN2, active compounds read low 0.999 | S. cerevisiae deletion strains, locus YPL256C, strain CLN2, active compounds read low 0.962 | S. cerevisiae deletion strains, locus YPR119W, strain clb2, active compounds read low 1.01 | S. cerevisiae deletion strains, locus YPR141C, strain kar3, active compounds read low 1.02 | S. cerevisiae deletion strains, locus YPR163C, strain tif3, active compounds read low 1.01 | S. cerevisiae deletion strains, locus YPR167C, strain met16, active compounds read low 1.02 | S. cerevisiae deletion strains, strain wtn01, active compounds read low 1.01 | S. cerevisiae strains, strain wild type, active compounds read low 0.997
